Measurements: PubChem BioAssay AID1159580 (chemical genetic matrix, 2015)
Out of some 5,500 compounds screened, about 2,000 (36%) were called active. Roughly 18% stayed inconclusive and do not appear here. No stated cut-off is given here; in the data, active means normalized growth mostly below about 0.91 (no sharp cut-off); inconclusive means no clear call, values can overlap the other calls; inactive means mostly above about 0.92. The list shows a part of the results.

Experiment: chemical genetic growth profiling, strain panel (AID 1159580);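 further: tested at 20 µM; growth read once vehicle control cultures reached saturation at 30 °C; 1 = growth at the plate median or of vehicle wells; lower values mean less growth of the strain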
Settings: growth OD
[1] = S. cerevisiae deletion strains, locus YDL101C, strain DUN1, active compounds read low
[2] = S. cerevisiae deletion strains, locus YHR030C, strain SLT2, active compounds read low
[3] = S. cerevisiae deletion strains, locus YNL322C, strain KRE1, active compounds read low
[4] = S. cerevisiae deletion strains, locus YPL055C, strain LGE1, active compounds read low
[5] = S. cerevisiae deletion strains, locus YPL241C, strain CIN2, active compounds read low

Measured: normalized growth

Cc1ccc(C)c(CSc2nc(C3CCCCC3)c(C#N)c(=O)[nH]2)c1
active: [2] 1.18 [resistant]
inactive: S. cerevisiae deletion strains, locus YAR019C, strain CDC15, active compounds read low 0.979 | S. cerevisiae deletion strains, locus YBL105C, strain PKC1, active compounds read low 0.975 | S. cerevisiae deletion strains, locus YBR135W, strain CKS1, active compounds read low 0.964 | S. cerevisiae deletion strains, locus YBR136W, strain MEC1, active compounds read low 0.98 | S. cerevisiae deletion strains, locus YBR160W, strain CDC28, active compounds read low 0.98 | S. cerevisiae deletion strains, locus YDL017W, strain CDC7, active compounds read low 0.981 | S. cerevisiae deletion strains, locus YDL028C, strain MPS1, active compounds read low 0.985 | [1] 0.983 | S. cerevisiae deletion strains, locus YDL108W, strain KIN28, active compounds read low 0.985 | S. cerevisiae deletion strains, locus YDL132W, strain cdc53, active compounds read low 0.973 | S. cerevisiae deletion strains, locus YDL214C, strain PRR2, active compounds read low 1 | S. cerevisiae deletion strains, locus YDR052C, strain DBF4, active compounds read low 0.968 | S. cerevisiae deletion strains, locus YDR054C, strain cdc34, active compounds read low 0.983 | S. cerevisiae deletion strains, locus YDR226W, strain ADK1, active compounds read low 0.984 | S. cerevisiae deletion strains, locus YDR477W, strain SNF1, active compounds read low 1 | S. cerevisiae deletion strains, locus YER123W, strain YCK3, active compounds read low 1.01 | S. cerevisiae deletion strains, locus YER133W, strain GLC7, active compounds read low 1.01 | S. cerevisiae deletion strains, locus YFL009W, strain cdc4, active compounds read low 0.981 | S. cerevisiae deletion strains, locus YFL029C, strain CAK1, active compounds read low 0.983 | S. cerevisiae deletion strains, locus YFR003C, strain YPI1, active compounds read low 0.98 | S. cerevisiae deletion strains, locus YFR019W, strain FAB1, active compounds read low 0.992 | S. cerevisiae deletion strains, locus YFR028C, strain CDC14, active compounds read low 0.975 | S. cerevisiae deletion strains, locus YGR040W, strain KSS1, active compounds read low 1.02 | S. cerevisiae deletion strains, locus YGR052W, strain FMP48, active compounds read low 1.11 | S. cerevisiae deletion strains, locus YGR092W, strain DBF2, active compounds read low 0.987 | S. cerevisiae deletion strains, locus YHR079C, strain IRE1, active compounds read low 1.12 | S. cerevisiae deletion strains, locus YHR082C, strain KSP1, active compounds read low 1.14 | S. cerevisiae deletion strains, locus YHR205W, strain SCH9, active compounds read low 0.988 | S. cerevisiae deletion strains, locus YIL147C, strain SLN1, active compounds read low 0.971 | S. cerevisiae deletion strains, locus YJL095W, strain BCK1, active compounds read low 1.12 | S. cerevisiae deletion strains, locus YJL128C, strain PBS2, active compounds read low 0.981 | S. cerevisiae deletion strains, locus YJL157C, strain FAR1, active compounds read low 1 | S. cerevisiae deletion strains, locus YJR016C, strain ILV3, active compounds read low 0.989 | S. cerevisiae deletion strains, locus YJR066W, strain TOR1 (second series), active compounds read low 0.99 | S. cerevisiae deletion strains, locus YJR066W, strain TOR1, active compounds read low 1.17 | S. cerevisiae deletion strains, locus YKL048C, strain ELM1, active compounds read low 0.98 | S. cerevisiae deletion strains, locus YKL067W, strain YNK1, active compounds read low 0.98 | S. cerevisiae deletion strains, locus YKL101W, strain HSL1, active compounds read low 0.992 | S. cerevisiae deletion strains, locus YKL193C, strain SDS22, active compounds read low 0.97 | S. cerevisiae deletion strains, locus YKL203C, strain TOR2, active compounds read low 1.09 | S. cerevisiae deletion strains, locus YLR113W, strain HOG1, active compounds read low 1.06 | S. cerevisiae deletion strains, locus YLR133W, strain CKI1, active compounds read low 0.984 | S. cerevisiae deletion strains, locus YLR403W, strain SFP1, active compounds read low 0.999 | S. cerevisiae deletion strains, locus YML070W, strain DAK1, active compounds read low 1 | S. cerevisiae deletion strains, locus YMR001C, strain CDC5, active compounds read low 0.971 | S. cerevisiae deletion strains, locus YMR205C, strain PFK2 (second series), active compounds read low 0.99 | S. cerevisiae deletion strains, locus YMR277W, strain FCP1, active compounds read low 0.978 | S. cerevisiae deletion strains, locus YNL006W, strain LST8, active compounds read low 0.978 | S. cerevisiae deletion strains, locus YNL020C, strain ARK1, active compounds read low 0.982 | S. cerevisiae deletion strains, locus YNL161W, strain CBK1, active compounds read low 0.984 | S. cerevisiae deletion strains, locus YNL183C, strain NPR1, active compounds read low 1.11 | S. cerevisiae deletion strains, locus YNL207W, strain RIO2, active compounds read low 0.995 | S. cerevisiae deletion strains, locus YNL222W, strain SSU72, active compounds read low 0.972 | S. cerevisiae deletion strains, locus YNL307C, strain MCK1 (second series), active compounds read low 0.996 | S. cerevisiae deletion strains, locus YOL078W, strain AVO1, active compounds read low 0.982 | S. cerevisiae deletion strains, locus YOL136C, strain PFK27, active compounds read low 1.01 | S. cerevisiae deletion strains, locus YOR061W, strain CKA2, active compounds read low 0.996 | S. cerevisiae deletion strains, locus YOR119C, strain RIO1, active compounds read low 1.04 | S. cerevisiae deletion strains, locus YOR231W, strain MKK1, active compounds read low 1.1 | S. cerevisiae deletion strains, locus YOR329C, strain SCD5, active compounds read low 0.985 | S. cerevisiae deletion strains, locus YPL031C, strain PHO85, active compounds read low 1.01 | S. cerevisiae deletion strains, locus YPL153C, strain RAD53, active compounds read low 1.01 | S. cerevisiae deletion strains, locus YPL204W, strain HRR25, active compounds read low 1 | S. cerevisiae deletion strains, locus YPL209C, strain IPL1, active compounds read low 0.988 | S. cerevisiae deletion strains, locus YPL256C, strain CLN2, active compounds read low 1.12 | S. cerevisiae deletion strains, locus YPR025C, strain CCL1, active compounds read low 0.973 | S. cerevisiae deletion strains, locus YPR106W, strain ISR1, active compounds read low 0.987 | S. cerevisiae deletion strains, locus YPR111W, strain DBF20, active compounds read low 0.977 | S. cerevisiae deletion strains, strain NNK1, active compounds read low 0.994 | S. cerevisiae deletion strains, strain TSCII, active compounds read low 0.981

NCc1cc(=O)[nH]o1
inactive: S. cerevisiae deletion strains, locus YAL040C, strain CLN3, active compounds read low 1.05 | S. cerevisiae deletion strains, locus YCL061C, strain MRC1 (second series), active compounds read low 1 | S. cerevisiae deletion strains, locus YDR363W, strain ESC2, active compounds read low 1.01 | S. cerevisiae deletion strains, locus YER002W, strain NOP16, active compounds read low 1.02 | S. cerevisiae deletion strains, locus YMR307W, strain GAS1, active compounds read low 1 | S. cerevisiae deletion strains, locus YNL175C, strain NOP13, active compounds read low 1 | S. cerevisiae deletion strains, locus YNL197C, strain WHI3, active compounds read low 1.02 | S. cerevisiae deletion strains, locus YNL224C, strain SQS1, active compounds read low 1.01 | [3] 1.01 | S. cerevisiae deletion strains, locus YOR083W, strain WHI5 (second series), active compounds read low 1 | [4] 1.01 | [5] 0.989

Cc1noc(C)c1C(=O)N1CCN(c2ncc(C(F)(F)F)cc2Cl)CC1
inactive: S. cerevisiae deletion strains, locus YAL013W, strain DEP1, active compounds read low 0.994 | S. cerevisiae deletion strains, locus YBR229C, strain ROT2, active compounds read low 0.988 | S. cerevisiae deletion strains, locus YCL061C, strain MRC1, active compounds read low 0.993 | [1] 0.977 | S. cerevisiae deletion strains, locus YDR150W, strain NUM1, active compounds read low 0.897 | S. cerevisiae deletion strains, locus YEL061C, strain CIN8, active compounds read low 0.975 | S. cerevisiae deletion strains, locus YGR078C, strain PAC10, active compounds read low 0.994 | [2] 1.07 | S. cerevisiae deletion strains, locus YHR087W, strain rtc3, active compounds read low 0.975 | S. cerevisiae deletion strains, locus YJR043C, strain POL32, active compounds read low 0.998 | S. cerevisiae deletion strains, locus YJR075W, strain HOC1, active compounds read low 0.972 | S. cerevisiae deletion strains, locus YKL190W, strain CNB1, active compounds read low 1 | S. cerevisiae deletion strains, locus YLR039C, strain RIC1, active compounds read low 0.995 | S. cerevisiae deletion strains, locus YLR058C, strain SHM2 (second series), active compounds read low 1 | S. cerevisiae deletion strains, locus YLR085C, strain ARP6, active compounds read low 0.982 | S. cerevisiae deletion strains, locus YLR262C, strain YPT6, active compounds read low 0.979 | S. cerevisiae deletion strains, locus YML094W, strain GIM5, active compounds read low 0.968 | S. cerevisiae deletion strains, locus YMR219W, strain ESC1, active compounds read low 1 | S. cerevisiae deletion strains, locus YMR263W, strain SAP30, active compounds read low 1.01 | S. cerevisiae deletion strains, locus YNL128W, strain TEP1, active compounds read low 0.99 | S. cerevisiae deletion strains, locus YNL153C, strain GIM3, active compounds read low 0.986 | S. cerevisiae deletion strains, locus YNL298W, strain CLA4 (second series), active compounds read low 1.02 | [3] 0.989 | S. cerevisiae deletion strains, locus YNR030W, strain Alg12, active compounds read low 0.97 | S. cerevisiae deletion strains, locus YOL006C, strain TOP1, active compounds read low 0.99 | [4] 0.933 | [5] 1.1 | S. cerevisiae deletion strains, locus YPR135W, strain CTF4, active compounds read low 0.942 | S. cerevisiae strains, strain wild type, active compounds read low 0.993
